This assay is described as follows: binders of probe aFSTL3 on microarray, primary screen, stem cell growth factor project, biochemical, small-molecule microarray, fluorescence 635/667 (AID 1064).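 Note: measures binding of the biotinylated anti-FSTL3 antibody to printed compounds.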 Particulars: higher = more signal.
For the molecule `CC(=O)c1ccc(C(O)C2C=CC3C(=O)NC(=O)C3N2Nc2ccc(Cl)cc2Cl)cc1` (stereo not given), the composite z-score is 0.863.

Consider `C=CCC(OC(C)=O)[C@@H]1[C@@H](N(Cc2cccc3ccccc23)C(=O)c2ccc(C)cc2)c2cc(OCCCO)ccc2N1C(=O)c1ccc2ccccc2n1` (stereo not given in full), for which the composite z-score is -0.0635.

`COC(=O)[C@@H]1N=C(c2ccc(OCCCO)cc2)O[C@@H]1c1ccccc1CN=[N+]=[N-]` registered a composite z-score of 0.879.

With `COc1ccc([Si](C)(C)[C@@H]2[C@@H](CCO)O[C@]3(C(=O)N(Cc4ccccc4)c4ccc(N5C(=O)c6ccccc6Oc6ccccc65)cc43)[C@H]2C)cc1`, the composite z-score is -0.0276.

In turn, `COC(=O)[C@@]1(Cc2ccc(F)cc2)[C@H]2c3cc(C(=O)N(C)C)n(CCO)c3C[C@H]2CN1C(=O)c1ccccc1` came in with a composite z-score of 0.135.

In turn, `CC(C)(C)N1CC=CC23O[C@@H]4/C=C\CCCOC(=O)C4[C@H]2C(=O)N(CCCCCCO)[C@@H]3C1=O` (stereo not given in full) had a composite z-score of 0.509.

Molecule `C=C(CCCC)C(=O)CC[C@H](OC(C)=O)c1ccccc1OCCO` had a composite z-score of -0.327.

Take `COCCOC(=O)N1C(=O)[C@@]2(c3cc(C#CCC(C(=O)OC)C(=O)OC)ccc31)[C@H](C(=O)N1CCc3cc(OC)c(OC)cc3C1)[C@H]1C(=O)O[C@H](c3ccccc3)[C@H](c3ccccc3)N1[C@@H]2c1ccc(O)cc1`: the composite z-score was -0.318.

Turning to `O=C(NCCO)C1=C[C@H](Oc2ccccc2I)[C@@H](O)[C@H](NCc2ccc(F)cc2)C1`, the composite z-score was determined as 0.175.

Turning to `C=CCC(OC(C)=O)[C@@H]1[C@@H](N(Cc2cccc3ccccc23)C(=O)c2ccc(-c3ccccc3)cc2)c2cc(OCCCO)ccc2N1C(=O)c1ccc2ccccc2n1` (stereo not given in full), the composite z-score is -0.093.

`COc1ccc([Si](C)(C)[C@H]2[C@H](CCO)O[C@@]3(C(=O)N(Cc4ccccc4)c4ccc(N(C=O)c5ccccc5)cc43)[C@@H]2C)cc1` showed a composite z-score of -0.317.

As for `CCCC[C@H]1OB(O)C[C@H]2C1=C(C)C[C@H]1C(=O)C=CC(=O)[C@H]12`, the composite z-score is -0.567.

With `[N-]=[N+]=NCc1ccccc1[C@@H]1OC(c2ccc(OCCCO)cc2)=N[C@]1(Cc1ccccc1)C(=O)NCc1ccccc1`, the composite z-score was -0.158.

`COc1ccccc1CN1C(=O)c2ccccc2[C@](Cc2ccccc2I)(C(=O)NCCCN(C)C)[C@@H]1c1ccc(CO)cc1` showed a composite z-score of -0.967.

With `CCCCCCc1nc(-c2ccc(OC)nc2)cc2c1[Si](C(C)C)(C(C)C)OC2`, the composite z-score was -0.0192.

Consider `CC(=O)n1cc(C(O)C2C=CC3C(=O)N(c4ccccc4)C(=O)C3N2Nc2ccccc2F)c2ccccc21` (stereo not given), for which the composite z-score was -0.146.

In turn, `COc1ccc(NN2C(C(O)c3cc(C(F)(F)F)cc(C(F)(F)F)c3)C=CC3C(=O)N(C4CCCCC4)C(=O)C32)cc1` (stereo not given) registered a composite z-score of 0.844.

On to `CC1CC/C=C\[C@H]2OC34C=CCN(c5ccc(Cl)cc5)C(=O)[C@H]3N(CCCO)C(=O)[C@]4(C)C2C(=O)O1` (stereo not given in full), for which the composite z-score came to 0.316.

On to `O=C1NC(=O)C2C1C=CC(C(O)c1cccc(O)c1)N2Nc1ccc(Cl)cc1Cl` (stereo not given), for which the composite z-score amounted to 0.312.

Molecule `CCc1cccc(NC(=O)O[C@H]2[C@H](OC(=O)Nc3ccc4c(c3)OCO4)[C@H](OC(=O)Nc3ccc4c(c3)OCO4)[C@@H](OC)O[C@@H]2CO)c1` returned a composite z-score of 0.0053.

In turn, `C[N+](C)(C)CCCCCCNC(=O)[C@@H]1C[C@@H]2C(=O)N[C@@H](Cc3ccccc3)C(=O)N2[C@@H]1c1ccc(O)cc1` had a composite z-score of -0.283.

The molecule `CCN(CC)c1ccc(N2CC=CC34O[C@@H]5C=CCOC(=O)[C@@H]5[C@H]3C(=O)N(CCCO)[C@@H]4C2=O)cc1` (stereo not given in full) showed a composite z-score of 0.515.

`COCCCNC(=O)[C@@]1(Sc2ccc(C)cc2)CC(=O)N(C2CCCCC2)[C@@H]1c1ccc(CO)cc1I` gave a composite z-score of -0.364.

With `COCCOC(=O)N1C(=O)[C@@]2(c3cc(C#CC4(O)CCCCCC4)ccc31)[C@H](c1ccc(OCCO)cc1)N1[C@H](c3ccccc3)[C@H](c3ccccc3)OC(=O)[C@H]1[C@@H]2C(=O)N1CCCCCCC1`, the composite z-score worked out at 1.81.

The molecule `C=CC[C@@]12N=C(c3ccc(OCCCO)cc3)O[C@@H]1c1ccccc1N(Cc1ccccc1)C2=O` had a composite z-score of 1.16.

In the case of `C=C(CCCC)/C(=C/C[C@H](OC(C)=O)c1cccc(OCCO)c1)c1cc(C(=O)OC)ccc1OC`, the composite z-score was found to be 0.0336.

Turning to `O=c1cccc(-c2ccccc2C(F)(F)F)o1`, the composite z-score worked out at 0.912.

Molecule `COC(=O)[C@@]1(Cc2ccc(OC)cc2)[C@H]2c3cc(C(=O)N4CCCC4)n(CCc4ccc(OC)c(Br)c4)c3C[C@H]2CN1C(=O)c1ccccc1` yielded a composite z-score of 1.02.

`COc1ccc(CCNC(=O)[C@@H]2c3ccccc3C(=O)N(CC34CC5CC(CC(C5)C3)C4)[C@H]2c2ccc(CO)cc2)cc1` yielded a composite z-score of -0.227.

The molecule `CCCCC(=C=CC[C@@H](O)c1cccc(OCCO)c1)CCO` showed a composite z-score of -0.219.

`COC(=O)C1(CC(C)C)C=C2C(=C(C(C)C)C(=O)C2C)CN1` (stereo not given) displayed a composite z-score of 0.901.

`COCCOC(=O)N1C(=O)[C@@]2(c3cc(C#CCC(C(=O)OC)C(=O)OC)ccc31)[C@H](C(=O)N1CCCCCCC1)[C@H]1C(=O)O[C@H](c3ccccc3)[C@H](c3ccccc3)N1[C@@H]2c1ccccc1OCCO` gave a composite z-score of 3.92.

In the case of `C=CCNC(=O)[C@H]1[C@@H]2C(=O)O[C@@H](c3ccccc3)[C@@H](c3ccccc3)N2[C@@H](c2ccc(O)cc2)[C@]12C(=O)Nc1ccc(C#CC3=CCCCC3)cc12`, the composite z-score was -0.713.

In turn, `C=CCC(OC(C)=O)[C@@H]1[C@@H](N(Cc2ccc(-c3cccc(C(F)(F)F)c3)o2)C(=O)c2cccc3ccccc23)c2cc(OCCCO)ccc2N1C(=O)c1ccc2ccccc2n1` (stereo not given in full) came in with a composite z-score of 0.672.

Molecule `CCC[C@@H]1[C@@H](Sc2ccccc2)[C@@H](C(=O)O)[C@H](c2ccc(C)cc2)N1S(=O)(=O)c1ccc(C)cc1` displayed a composite z-score of -0.259.

(Values after PubChem BioAssay.)
